In all, about 360,000 compounds went through this assay and about 7,500 (2.1%) were called active. Not shown: some 20% with an inconclusive outcome. This excerpt belongs to a sample that is enriched for actives. Values without a mark were called inactive. Calls come from the whole dose curve; as a rule, active = well fitted inhibition curve with a large enough effect; inconclusive = small, poorly fitted or top-dose-only effect, or effect the other way; inactive = flat fitted curve, though single readings scatter.

The values below come from PubChem BioAssay AID504444 (National Center for Advancing Translational Sciences (NCATS), 2011).
% is set by controls: 0 for no effect and ±100 for the full control effect; potency is the fitted concentration of half-maximal effect.

A short description of the assay: Nrf2 qHTS screen for inhibitors. Note: nearly all actives have a fitted effect of over 60% in size. Particulars: A549 ARE-Fluc reporter, luciferase luminescence, 18-24 h; series mostly up to 46 µM; activity change, negative = inhibition: at the top concentration. The method, boiled down: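 In this cell-based qHTS, ARE-driven firefly luciferase in A549 cells reports Nrf2 activity; the luminescent signal after BugLite lysis is the measured value, with a prior CellTiter-Fluor read for cell health.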
(qHTS replaces the single test concentration by a dilution series.)
Regarding `CC(=O)c1ccc(NC(=O)c2nc3nc(C)cc(C(F)F)n3n2)cc1`, the “activity change, negative = inhibition” value is 9.64%.
The same measure, in the same setting: with `Cc1ccc(CNc2ncnc3cc(-c4ccc5c(c4)OCO5)ccc23)o1` the figure was 4.57%; with `CCN(CC)S(=O)(=O)c1cc(C(=O)Nc2cc(S(=O)(=O)N3CCOCC3)ccc2N2CCCC2)ccc1F`, 2.43%; with `O=C(Nc1ccc(Cl)cc1)Nc1ccc(C(=O)N2CCOCC2)cc1`, -6.09%.
`COc1ccc(NC(C)=O)cc1NC(=O)CN1CCN(c2ccccn2)CC1`: the “activity change, negative = inhibition” value is -3.38%.
Still for that read-out and setting: with `O=C(CSc1nnc(CN2CCCC2)n1-c1ccc(F)cc1)c1ccc2c(c1)OCO2` the figure was 0.537%; with `COc1ccc(C(=O)OCC(=O)c2cc(C)n(CC3CCCO3)c2C)cc1[N+](=O)[O-]` (stereo not drawn), -11.4%; with `C=CC(COCc1ccccc1)N(CC(=O)OC)S(=O)(=O)c1cc(Br)ccc1OC` (stereo not drawn), -14.9%.
On the same count and under the same terms, for `CSc1ccc(CCNC(=O)c2cnn(-c3ccccc3)c2-n2cccc2)cc1` the value was -8.32%.
In the case of `O=C(O)CN1CCN(C(c2ccccc2)c2ccccc2)CC1`, the “activity change, negative = inhibition” value is 8.98%.
Regarding `CCOC(=O)c1c(C)n(S(=O)(=O)c2ccc(C)cc2C)c2ccc(NS(=O)(=O)c3ccc(C)cc3C)cc12`, the “activity change, negative = inhibition” value is -14.8%.
Consider `CC(C)(C)C(=O)Nc1cccc(-c2ccc[nH]2)n1`, for which the “activity change, negative = inhibition” value was 12.1%.
The same measure, in the same setting: with `Cc1ccc(CNC(=O)c2c(-c3ccccc3)noc2C)cc1` the figure was -5.27%; with `COC(=O)c1ccccc1NC(=O)c1cnn(-c2ccc(F)cc2)c1-n1cccc1`, 29.2%.
Turning to `CCN1CCc2nc3sc(C(=O)Nc4ccccc4OC(F)(F)F)c(N)c3cc2C1`, the “activity change, negative = inhibition” value was 4.26%.
With `Cc1ccc(NC(=O)C2CCC(C(C)(C)C)CC2)cc1S(=O)(=O)N1CCOCC1` (stereo not drawn), the Potency is 20.6 µM (active).
Take `Cc1ccc(Oc2nc(-c3ccccn3)nc3ccccc23)cc1`: the “activity change, negative = inhibition” value is -10.1%.
Same read-out and setting: for `O=C(c1ccc2c(c1)N(Cc1ccccc1)C(=O)c1ccccc1S2(=O)=O)N1CCCC1` the value was -12.5%.
For `CN1CCC(N(C)C(=O)c2ccc(Cl)c(S(=O)(=O)Nc3ccc(Cl)cc3)c2)CC1`, the “activity change, negative = inhibition” value was 3.83%.
On the same count and under the same terms, for `O=C(CN1CCN(c2ccc(Cl)cc2)CC1)N1CCCC1` the value was -9.45%.
Regarding `Cc1sc2ncn(CC(=O)N3CCN(c4ccc(F)cc4)CC3)c(=O)c2c1S(=O)(=O)N1CCN(c2ncccn2)CC1`, the “activity change, negative = inhibition” value is -18%.
In the case of `C=CCC[C@@H](Cc1ccc(F)cc1)C(=O)OC[C@@H](C)NC(=O)[C@H](CC=C)CC(=O)N(CCO)Cc1ccccc1`, the “activity change, negative = inhibition” value was -20.4%.
The same measure, in the same setting: with `Cc1cc(=O)[nH]c(SCc2cccc(F)c2)n1` the figure was 9.11%; with `CCCOc1ccc(Cc2c(O)nc(SC)[nH]c2=O)cc1C`, 3.9%.
On the same count and under the same terms, with `COC(=O)c1c(NC(=O)C2CC(C)=C(C)CC2C(=O)O)sc2c1CCCCC2` (stereo not drawn) the figure was -3.38%.
On to `O=C(N/N=C/c1ccccn1)c1cccc(NC(=O)c2ccc(Cl)cc2)c1`, for which the Potency is 23.1 µM (active).
For the molecule `COc1cccc(-c2ccc(SCC(=O)N3CCN(c4ccccc4)CC3)nn2)c1`, the Potency is 20.6 µM (active).
On the same count and under the same terms, for `CCn1c2ccccc2c2nnc(N3CCN(c4cc(C)ccc4C)CC3)nc21` the value was 20.6 µM (active).
Take `CCc1ccc(-n2c(SCc3cc(=O)n4cc(Br)ccc4n3)nc3[nH]ncc3c2=O)cc1`: the Potency was 16.4 µM (active).
For the molecule `O=c1c2c(-c3ccccc3)ccnc2[nH]n1-c1ccccc1`, the “activity change, negative = inhibition” value is -2.93%.
As for `Cc1c(NC(=O)Cc2ccccc2)cccc1-c1nc2cccnc2s1`, the “activity change, negative = inhibition” value was 7.43%.
Take `CN(C)c1ccc(C(=O)NCC(=O)OC(C(=O)Nc2cc(C(F)(F)F)ccc2Cl)c2ccccc2)cc1` (stereo not drawn): the “activity change, negative = inhibition” value is 6.05%.
On to `CC1CCCN(C(=O)Cn2c(=O)oc3cc(S(=O)(=O)N4CCCCC4C)ccc32)C1` (stereo not drawn), for which the “activity change, negative = inhibition” value was -8.33%.
The same measure, in the same setting: for `O=C(Nc1cccc(S(=O)(=O)N2CCCC2)c1)c1cncc(Br)c1` the value was -20.7%.
For `COc1ccccc1-c1cc2nc(C)c(CCC(=O)NC3CCCCC3)c(C)n2n1`, the “activity change, negative = inhibition” value is -10.5%.
Same read-out and setting: with `Cc1c(C(=O)N/N=C/c2ccccc2)[nH]c2c([N+](=O)[O-])cccc12` the figure was 10.2%; with `COc1ccc(-c2sc3ccc(OC)cc3c2C#Cc2ccccn2)cc1`, 11.5%.
As to `CC1CC(C)(C)n2c(O)c(N=NC(N)=S)c3cccc1c32` (stereo not drawn), the Potency is 14.6 µM (active).
In the case of `CC[C@]1(C(=O)OC)[C@H]2C(=O)N(Cc3ccccc3)C(=O)[C@H]2[C@H]2CN=C(SCc3ccc(Cl)cc3)N21`, the “activity change, negative = inhibition” value is -8.32%.
Still for that read-out and setting: for `CC1=C(C(N)=O)C(c2ccc(Br)cc2)n2ncnc2N1` (stereo not drawn) the value was -20%.
Take `CC(=O)c1cccc(NC(=O)c2nc(-c3ccccc3)n(-c3cccc(C)c3)n2)c1`: the Potency was 18.4 µM (active).
On to `CN(CCc1ccccc1)C(=O)c1cccc(NC(=O)Cc2cccc(NC(=O)C3CCCN(C(=O)CCc4ccccc4)C3)c2)c1` (stereo not drawn), for which the Potency is 23.1 µM (active).
Regarding `Oc1ccc(Br)cc1C1C=C(c2ccc3c(c2)OCO3)NC(c2ccc(Cl)cc2)N1` (stereo not drawn), the “activity change, negative = inhibition” value was 7.41%.
Regarding `NC(=S)NN=C1CCCC(C(F)(F)F)C1` (stereo not drawn), the “activity change, negative = inhibition” value is 0.985%.
Still for that read-out and setting: for `COc1ccc(N2CCN(C(=O)CCc3nc(-c4ccc(C)cc4)no3)CC2)cc1` the value was -18.5%.
As for `Cc1cc(=O)n2[nH]c(-c3cccc(Cl)c3)cc2n1`, the “activity change, negative = inhibition” value was 7.12%.
Regarding `O=C(OCCOc1ccccc1Cl)c1cc(S(=O)(=O)N2CCCCC2)ccc1N1CCOCC1`, the Potency was 6.51 µM (active).
As for `CS(=O)(=O)N(CC(=O)N1CCCC1)Cc1ccccc1`, the “activity change, negative = inhibition” value was 0.0838%.
As for `O=C(c1ccc(Cl)c(S(=O)(=O)N2CCCCC2)c1)N1CCCCCC1`, the “activity change, negative = inhibition” value was -1.18%.
The same measure, in the same setting: for `COc1ccc(-c2csc(NC(=O)c3ccc(N4C(=O)CCC4=O)cc3)n2)cc1OC` the value was -0.264%; for `COc1ccccc1CNC(=O)CCCCn1c(=O)c2ccccc2n(CC(=O)Nc2cc(Cl)ccc2C)c1=O`, -15.6%.
As for `Cc1ccc(C)c(-n2c(SCC(=O)O)nc3sc4c(c3c2=O)CCCC4)c1`, the “activity change, negative = inhibition” value is -21%.
On the same count and under the same terms, for `Oc1ccccc1-c1nc2ccc(Cl)cn2c1Nc1ccc2c(c1)OCCO2` the value was 18.1%; for `Cc1ccc(Cl)cc1NC(=O)CCC(=O)N1CC(C)Sc2ccccc21` (stereo not drawn), -11.4%.
With `CC(=O)N1CCCc2cc(S(=O)(=O)CCC(=O)N3CCN(c4ccccc4)CC3)ccc21`, the “activity change, negative = inhibition” value was -18.6%.
Same read-out and setting: with `C=CCN1C=C(C(=O)c2ccccc2)C(=O)CC1` the figure was -4.83%; with `O=C(Cn1c(-c2cccs2)cc2ccccc21)NCCc1ccc(Cl)cc1`, -13.9%; with `Cc1ccc(CSc2nc3[nH]ncc3c(=O)[nH]2)cc1`, 2.03%.
The same measure, in the same setting: for `CCOC(=O)c1cnc(-n2nc(C)cc2C)nc1Nc1cccc(C(C)=O)c1` the value was 3.3%.
Take `Cc1ccccc1C(=O)OC1OC(=O)C(Cl)=C1Nc1ccccc1` (stereo not drawn): the Potency was 8.2 µM (active).
For `COc1ccc(S(=O)(=O)N2CCCCC2)cc1NC(=O)C1CC(=O)N(c2ccc3c(c2)OCCO3)C1` (stereo not drawn), the Potency was 23.1 µM (active).
As for `CCOC(=O)c1ccc(NC(=O)c2nc[nH]c2C(=O)N[C@@H](CCCCNC(=O)OC(C)(C)C)C(=O)OC(C)(C)C)cc1`, the Potency was 23.1 µM (active).
Turning to `O=C1c2ccccc2C(=O)N1c1ccc(S(=O)(=O)N2CCOCC2)c2ccccc12`, the “activity change, negative = inhibition” value was -9.07%.
